Our source for the composite z-score and z-score values is PubChem BioAssay.

Activity calls are given as the source filed them.

In assay [1] the test system is Plasmodium falciparum Sir2 (PF13_0152, Sir2A). Put plainly: Plasmodium falciparum Sir2A binding compounds – biochemical, small-molecule microarray, 635 nm fluorescence, primary screen (AID 1098).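 Note: score merges spot fluorescence intensity with its signal-to-noise ratio.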 Particulars: fluorescence 635 nm, higher = more signal.
Assay [2] can be described thus: probe aDKK1 binding to arrayed compounds – biochemical, biotinylated probe, 635/667 nm fluorescence, primary screen (AID 1099).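 Note: score merges 667nm spot fluorescence with signal to noise across triplicate slides.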 Particulars: small-molecule microarray, higher = more signal.
Assay [3] can be described thus: probe aCHRDL2 binding to arrayed compounds – biochemical, biotinylated probe, 635/667 nm fluorescence, primary screen (AID 1100). To be noted: small-molecule microarray, higher = more signal.
Assay [4] is described as follows: change in splice reporter luminescence, either direction, cell-based, HEK293, spliceosome inhibition project, primary screen (AID 1101).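 Note: HEK293 cells carrying a splicing-competent luciferase reporter gene; test concentration not given here.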 Particulars: HEK293 splicing luciferase reporter, 24 h, higher = more signal, called active from +8 up or from −8 down. On the technique in general: Reporter assays use an easily measured gene product as a stand-in for the process of interest.

Assay [5] has as its target Fibroblast growth factor 10 (Homo sapiens) (UniProt O15520). Put plainly: compounds binding fibroblast growth factor 10 – biochemical, small-molecule microarray, 635 nm fluorescence, primary screen (AID 1102). Particulars: FGF10 binding, fluorescence 635 nm, higher = more signal.
Assay [6] deals with glycogen synthase kinase-3 (GSK3A per assay name; protocol says GSK3B). Put plainly: compounds binding glycogen synthase kinase-3 – biochemical, small-molecule microarray, 635 nm fluorescence, GSK3A, primary screen (AID 1103). Note: the record names both GSK3A and GSK3B. Particulars: fluorescence 635 nm, higher = more signal.
The target of assay [7] is Epidermal growth factor receptor (Homo sapiens) (UniProt P00533). As to the kind of experiment: compounds binding epidermal growth factor receptor – biochemical, small-molecule microarray, 635 nm fluorescence, primary screen (AID 1104).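 Note: score merges 667 nm emission intensity with spot signal to noise over triplicate slides.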 To be noted: EGFR binding, higher = more signal.
For assay [8], the target named is Follistatin-related protein 3 (Homo sapiens) (UniProt O95633). As to the kind of experiment: compounds binding follistatin-related protein 3 – biochemical, small-molecule microarray, 635 nm fluorescence, primary screen (AID 1105).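 Note: score merges emission near 667 nm and signal to noise per printed spot across three slides.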 Particulars: FSTL3 binding, higher = more signal.
In assay [9] the target is Dickkopf-related protein 1 (Homo sapiens) (UniProt O94907). Put plainly: small molecules binding DKK1 protein – biochemical, small-molecule microarray, 635 nm fluorescence scan, primary screen (AID 1106).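 Note: score merges emission near 667 nm with signal to noise over three replicate slides.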 To be noted: higher = more signal.
Assay [10] concerns Inhibin beta A chain (activin A). Put plainly: small molecules binding activin A – biochemical, small-molecule microarray, 635 nm fluorescence scan, primary screen (AID 1107).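 Note: mouse activin A protein probed at 4.33 µg/mL on printed slides; score merges bound-protein fluorescence near 667 nm with spot signal-to-noise.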 To be noted: INHBA, higher = more signal.
For assay [11], the system named is Human papillomavirus type 1a protein E7 (residues 44-93). As to the kind of experiment: small molecules binding HPV E7 44-93 – biochemical, small-molecule microarray, residues 44-93, 635 nm fluorescence, primary screen (AID 1108).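 Note: E7 fragment applied at 1 µg/mL in TBST for 1 h at 4 C; score combines spot fluorescence with its signal to noise ratio.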 To be noted: fluorescence 635 nm, higher = more signal.
Assay [12] can be described thus: hepatitis C replication reporter changes, two-sided – Huh7 cells, luciferase reporter, HCV replication inhibitor project, primary screen (AID 1109).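 Note: huh7 hepatoma cells harbouring a luciferase neomycin HCV replicon reporter; luciferase luminescence as measure of HCV replicon replication; test concentration not given here.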 Particulars: Huh7 HCV replicon luciferase reporter, 48 h; higher = more signal.
For assay [13], the target named is Left-right determination factor 2 (Homo sapiens) (UniProt O00292). As to the kind of experiment: small molecules binding LEFTY2 protein – biochemical, small-molecule microarray, 635 nm fluorescence scan, primary screen (AID 1110). To be noted: higher = more signal.
The target in assay [14] is Calmodulin-1 (Homo sapiens) (UniProt P0DP23). As to the kind of experiment: small molecules binding calmodulin-1 with EGTA – biochemical, small-molecule microarray, Cy5-labelled CALM1, profiling panel (AID 1111).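 Note: labelled calmodulin applied in Tris saline Tween buffer holding calcium plus EGTA and DTT.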 Particulars: Cy5-CALM1 binding fluorescence, higher = more signal.
Assay [15] shares this target. Put plainly: small molecules binding Ca-loaded calmodulin-1 – biochemical, small-molecule microarray, Cy5-labelled CALM1, plus calcium, artefact control for SMM control-protein annotation, profiling panel (AID 1112).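 Note: score merges spot fluorescence with signal to noise from triplicate slides.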 To be noted: Cy5-CALM1 binding fluorescence, higher = more signal.
A short description of assay [16]: probe aWnt5a binding to arrayed compounds – biochemical, biotinylated probe, 635/667 nm fluorescence, primary screen (AID 1113).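 Note: score merges 667 nm fluorescence intensity with signal-to-noise per printed feature.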 Particulars: small-molecule microarray, higher = more signal.
Assay [17] can be described thus: probe aShh binding to arrayed compounds – biochemical, biotinylated probe, 635/667 nm fluorescence, primary screen (AID 1114).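 Note: probe is biotin-labelled aShh protein from a stem cell growth factor screen; measures binding of labelled protein to compounds printed on the slide; score merges feature fluorescence at 667 nm with signal-to-noise.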 To be noted: small-molecule microarray, higher = more signal.
Assay [18] is described as follows: probe aNog binding to arrayed compounds – biochemical, biotinylated probe, 635/667 nm fluorescence, primary screen (AID 1115).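 Note: probe is biotinylated aNog protein used at 0.15 µg/mL for 1 h at 4 C; z-score combines 667 nm fluorescence of each spot with its signal to noise.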 Particulars: small-molecule microarray, higher = more signal.
The target of assay [19] is Torsin-1A-interacting protein 1 (Homo sapiens) (UniProt Q5JTV8). As to the kind of experiment: compound microarray binding of lysate hLAP1 – cell lysate, small-molecule microarray, COS7 lysate, 635/667 nm fluorescence, primary screen (AID 1116). Particulars: 635 nm fluorescence, higher = more signal.
Assay [20] concerns the target Alpha-bungarotoxin (Bungarus multicinctus) (UniProt P60615). Put plainly: compounds binding labelled alpha-BTX control protein – biochemical, small-molecule microarray, Alexa647 label, 635/667 nm fluorescence, artefact control for SMM control protein annotation, profiling panel (AID 1117). Particulars: alpha-BTX-A647 binding fluorescence, higher = more signal.

Chain of Fibroblast growth factor 10 (Homo sapiens) (O15520 whole entry, looked up): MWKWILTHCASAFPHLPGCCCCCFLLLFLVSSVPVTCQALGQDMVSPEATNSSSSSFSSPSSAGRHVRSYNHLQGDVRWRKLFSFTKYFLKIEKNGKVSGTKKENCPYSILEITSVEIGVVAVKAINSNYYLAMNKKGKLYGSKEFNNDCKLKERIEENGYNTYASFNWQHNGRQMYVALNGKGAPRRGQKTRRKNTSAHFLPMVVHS
Chain of Torsin-1A-interacting protein 1 (Homo sapiens) (Q5JTV8 whole entry, looked up): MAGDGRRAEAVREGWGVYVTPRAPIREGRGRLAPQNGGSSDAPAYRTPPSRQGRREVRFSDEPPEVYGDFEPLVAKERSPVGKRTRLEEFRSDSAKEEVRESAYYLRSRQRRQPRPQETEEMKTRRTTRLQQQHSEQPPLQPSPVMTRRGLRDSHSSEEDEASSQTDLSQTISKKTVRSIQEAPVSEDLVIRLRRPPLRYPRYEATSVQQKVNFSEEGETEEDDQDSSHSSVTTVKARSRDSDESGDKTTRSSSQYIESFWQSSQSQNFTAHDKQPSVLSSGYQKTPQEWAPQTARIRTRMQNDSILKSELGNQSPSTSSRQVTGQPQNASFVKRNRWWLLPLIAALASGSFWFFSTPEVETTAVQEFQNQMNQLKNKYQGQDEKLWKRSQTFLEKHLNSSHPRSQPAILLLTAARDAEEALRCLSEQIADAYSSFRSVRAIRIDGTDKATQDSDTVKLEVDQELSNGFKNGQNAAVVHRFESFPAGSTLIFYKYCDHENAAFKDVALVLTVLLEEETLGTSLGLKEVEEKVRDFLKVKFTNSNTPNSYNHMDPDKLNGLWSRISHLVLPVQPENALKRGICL
Chain of Follistatin-related protein 3 (Homo sapiens) (O95633 whole entry, looked up): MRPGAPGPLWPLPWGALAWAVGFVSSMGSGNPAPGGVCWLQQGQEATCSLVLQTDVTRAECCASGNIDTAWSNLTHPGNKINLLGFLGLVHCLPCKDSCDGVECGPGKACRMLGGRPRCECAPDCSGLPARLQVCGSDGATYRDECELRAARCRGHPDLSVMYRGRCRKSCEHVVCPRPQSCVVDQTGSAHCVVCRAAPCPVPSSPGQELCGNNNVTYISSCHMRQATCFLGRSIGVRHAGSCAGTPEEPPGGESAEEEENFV
Chain of Epidermal growth factor receptor (Homo sapiens) (P00533 whole entry, looked up): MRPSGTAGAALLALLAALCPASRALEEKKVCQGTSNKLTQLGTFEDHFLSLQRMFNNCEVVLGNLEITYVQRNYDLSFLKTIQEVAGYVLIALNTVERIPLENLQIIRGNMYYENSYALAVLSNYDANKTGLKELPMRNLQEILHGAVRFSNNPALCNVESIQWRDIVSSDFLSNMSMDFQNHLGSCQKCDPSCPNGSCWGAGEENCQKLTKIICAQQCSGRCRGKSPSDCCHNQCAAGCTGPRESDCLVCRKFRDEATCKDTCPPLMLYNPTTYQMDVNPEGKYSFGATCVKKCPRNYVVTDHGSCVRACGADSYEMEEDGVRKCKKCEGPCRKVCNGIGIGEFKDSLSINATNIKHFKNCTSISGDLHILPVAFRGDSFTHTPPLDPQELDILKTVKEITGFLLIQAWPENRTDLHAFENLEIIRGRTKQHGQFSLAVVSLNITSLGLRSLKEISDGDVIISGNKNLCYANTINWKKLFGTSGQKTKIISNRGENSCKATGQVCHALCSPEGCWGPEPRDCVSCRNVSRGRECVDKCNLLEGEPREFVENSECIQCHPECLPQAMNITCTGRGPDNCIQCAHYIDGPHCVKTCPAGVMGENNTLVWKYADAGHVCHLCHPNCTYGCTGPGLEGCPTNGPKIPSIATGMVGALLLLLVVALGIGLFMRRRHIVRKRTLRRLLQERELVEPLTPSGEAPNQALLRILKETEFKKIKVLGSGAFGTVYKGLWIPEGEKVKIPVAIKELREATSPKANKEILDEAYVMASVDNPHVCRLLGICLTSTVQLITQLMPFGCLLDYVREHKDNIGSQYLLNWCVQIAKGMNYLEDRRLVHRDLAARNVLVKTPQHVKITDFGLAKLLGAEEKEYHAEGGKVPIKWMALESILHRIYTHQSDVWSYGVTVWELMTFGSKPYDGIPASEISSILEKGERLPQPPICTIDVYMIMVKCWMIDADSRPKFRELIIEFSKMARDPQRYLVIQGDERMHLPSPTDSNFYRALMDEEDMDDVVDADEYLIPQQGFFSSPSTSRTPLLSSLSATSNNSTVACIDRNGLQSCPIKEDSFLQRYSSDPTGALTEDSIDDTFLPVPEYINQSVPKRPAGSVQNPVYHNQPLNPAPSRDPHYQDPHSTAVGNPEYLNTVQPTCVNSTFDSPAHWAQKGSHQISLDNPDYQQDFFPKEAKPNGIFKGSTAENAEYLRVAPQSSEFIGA
Chain of Left-right determination factor 2 (Homo sapiens) (O00292 whole entry, looked up): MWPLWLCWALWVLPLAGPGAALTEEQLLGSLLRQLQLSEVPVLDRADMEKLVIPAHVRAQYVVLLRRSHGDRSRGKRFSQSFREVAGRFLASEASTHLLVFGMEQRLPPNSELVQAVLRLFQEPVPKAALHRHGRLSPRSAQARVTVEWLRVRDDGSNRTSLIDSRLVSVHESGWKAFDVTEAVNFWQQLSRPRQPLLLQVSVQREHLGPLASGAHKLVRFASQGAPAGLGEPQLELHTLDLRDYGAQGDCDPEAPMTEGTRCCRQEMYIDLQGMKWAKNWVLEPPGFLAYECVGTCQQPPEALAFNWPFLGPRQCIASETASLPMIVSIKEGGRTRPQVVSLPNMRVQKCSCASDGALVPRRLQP
Chain of Dickkopf-related protein 1 (Homo sapiens) (O94907 whole entry, looked up): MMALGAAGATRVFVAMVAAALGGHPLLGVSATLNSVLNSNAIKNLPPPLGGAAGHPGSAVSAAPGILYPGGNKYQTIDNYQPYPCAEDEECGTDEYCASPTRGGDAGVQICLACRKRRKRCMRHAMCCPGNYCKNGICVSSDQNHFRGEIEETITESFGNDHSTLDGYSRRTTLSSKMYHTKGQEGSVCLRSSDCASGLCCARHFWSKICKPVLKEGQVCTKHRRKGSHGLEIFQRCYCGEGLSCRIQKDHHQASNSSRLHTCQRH
Chain of Alpha-bungarotoxin (Bungarus multicinctus) (P60615 whole entry, looked up): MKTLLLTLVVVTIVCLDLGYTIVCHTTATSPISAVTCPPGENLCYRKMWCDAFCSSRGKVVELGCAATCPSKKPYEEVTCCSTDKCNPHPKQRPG

On to `CC(C)C(O)C1C=CC2C(=O)N(C)C(=O)C2N1N1CCCCC1` (stereo not given), for which the composite z-score is 1.61 in assay [1]; 0.184 in assay [2]; 0.674 in assay [3]; 0.709 in assay [5]; 0.752 in assay [6]; 0.403 in assay [7]. Besides, the composite z-score amounted to 0.159 in assay [8]; 0.13 in assay [9]; 0.976 in assay [10]; 0.471 in [11]; 0.223 in assay [13]; 0.372 in [14]. The composite z-score in assay [15] is -0.387; in [16] it was -0.0462; in assay [17], 0.0723; in assay [18], 0.693; in assay [19], 0.815; in assay [20] it was 0.502. Also, the z-score is 1.15 (inactive) in assay [4] and 0.279 in [12].
As for `C=C(C)[C@@H]1CC=C(C(O)C2C=CC3C(=O)N(Cc4ccccc4)C(=O)C3N2n2cnnc2)CC1` (stereo not given in full), the composite z-score in [1] is 0.827; in assay [2], 0.546; in [3], 1.11; in assay [5], -0.394; in assay [6], -0.724; in [7], -0.608. In addition, the composite z-score in [8] is -0.739; in assay [9], -0.665; in assay [10] it was 1.34; in [11] it was 0.146; in assay [13], -0.485; in assay [14], 0.133. The composite z-score was 0.3 in assay [15]; 0.0077 in [16]; -0.156 in [17]; 0.499 in [18]; 0.401 in assay [19]; 0.291 in assay [20]. Also, the z-score is -0.925 (inactive) in [4] and -2.2 in [12].
Turning to `CCOC(=O)C[C@H]1[C@H](OC(=O)c2ccc(C(=O)c3ccccc3)cc2)[C@@H](NC(=O)c2ccc3ccccc3n2)c2cc(OCCCO)ccc2N1C(=O)c1ccc2ccccc2n1`, the composite z-score in [1] is 0.143; in assay [2], 0.492; in assay [3], 0.661; in assay [5], 0.418; in assay [6], 0.232; in [7] it was 0.703. The composite z-score in assay [8] turned out to be 0.154; in assay [9] it was 0.0952; in [10] it was 0.41; in [11], 1.03; in assay [13] it was 0.691; in assay [14], 0.338. The composite z-score in assay [15] was -0.59; in assay [16], 0.0761; in [17], -0.0904; in assay [18] it was -0.158; in assay [19] it was 1.92; in [20], 0.583. The z-score was -0.679 (inactive) in [4] and -0.931 in assay [12].
For `CCOC(=O)C1=CC[C@@H](c2ccccc2)N(S(=O)(=O)c2ccc(C)cc2)[C@H]1c1ccc(C#N)cc1`, the composite z-score in assay [1] is 0.802; in [2], 1.17; in assay [3], 1.18; in assay [5] it was 0.278; in assay [6], 1.29; in [7], -0.18. Also, the composite z-score in assay [8] was 0.272; in assay [9], -0.972; in assay [10] it was 0.676; in assay [11] it was 1.2; in assay [13] it was -0.266; in assay [14], 1.95. The composite z-score in assay [15] was 1; in assay [16] it was -0.0236; in assay [17], 0.385; in assay [18], 0.621; in assay [19] it was 1.48; in assay [20], 1.84. In addition, the z-score in assay [4] is -0.29 (inactive); in [12] it was -2.11.
Regarding `COc1ccc(C#Cc2ccc3c(c2)[C@]2(C(=O)N3)[C@H](c3ccc(OCCO)cc3)N3[C@H](c4ccccc4)[C@H](c4ccccc4)OC(=O)[C@H]3[C@@H]2C(=O)Nc2nc3ccccc3s2)cc1`, the composite z-score in assay [1] amounted to 1.29; in assay [2], 0.771; in [3], 0.72; in assay [5] it was 1.3; in assay [6] it was 1.29; in assay [7], 0.655. Besides, the composite z-score came out at 1.38 in assay [8]; 0.618 in [9]; 0.331 in assay [10]; 1.34 in assay [11]; 0.776 in assay [13]; 1.57 in [14]. In addition, the composite z-score was determined as 0.446 in assay [15]; 0.104 in assay [16]; 0.0711 in assay [17]; 0.83 in assay [18]; 0.0329 in assay [19]; 1.52 in assay [20]. In addition, the z-score in assay [4] was 3.63 (inactive); in [12], -2.
Turning to `CN(C)CCCC[C@@H]1NC(=O)[C@@H]2C[C@H](C(=O)NCCCCCCN)[C@H](c3ccc(O)cc3)N2C1=O`, the composite z-score in [1] is 0.812; in assay [2], 1.46; in assay [3] it was 0.848; in assay [5] it was 0.987; in assay [6], 1; in assay [7] it was 0.734. The composite z-score in assay [8] worked out at 0.849; in assay [9] it was 1.05; in [10], 1.41; in [11], 1.42; in [13] it was 0.984; in assay [14], 0.98. The composite z-score was 1.02 in assay [15]; 0.178 in assay [16]; 0.584 in [17]; -0.172 in assay [18]; 1.7 in assay [19]; 0.629 in [20]. Besides, the z-score in assay [4] was -0.0228 (inactive); in assay [12] it was -0.379.
